{
  "source": "PubChem BioAssay (NCI)",
  "note": "This is part of a sample that, as a whole, favours compounds with a hit. Of some 83,000 tested, about 20% had one in any assay.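 Percent growth is the endpoint: 0 to 100 indicates growth inhibition (40 means 60% inhibition), 0 means no net growth, and negative values indicate cell death.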 Calls of active or inactive are those of the source. Rule for the calls: active = growth percent below 10; inactive = the rest.",
  "data": [
    {"tested_on": "MDA-MB-468 breast", "experiment": "NCI-60 one-dose screen, 48 h (100 = growth as untreated, 0 = no growth, -100 = all killed)", "conditions": "10 µM unless noted", "values": [
      {"smiles": "Cn1cc(-c2csc(-c3cn(CCN4CCOCC4)c4ccc(F)cc34)n2)c2cccnc21", "growth": "13.9% (inactive)"},
      {"smiles": "O=C(O)CCCc1ccc(N(CCCl)CCCl)cc1", "growth": "77.7% (inactive)"},
      {"smiles": "CC(=O)ONc1ccc([N+](=O)[O-])c(C(F)(F)F)c1", "growth": "118% (inactive)"},
      {"smiles": "O=C(O)C1C(C(=O)O)C2(Cl)C(Cl)=C(Cl)C1(Cl)C2(Cl)Cl.[Hg]", "note": "(stereo not drawn)", "growth": "58.4% (inactive)"},
      {"smiles": "C/C(=C\\c1cc(C(F)(F)F)nn1CCNC(=O)OC(C)(C)C)[C@@H]1C[C@@H]2O[C@]2(C)CCC[C@H](C)[C@H](O)[C@@H](C)C(=O)C(C)(C)[C@@H](O)CC(=O)O1", "growth": "58.6% (inactive)"},
      {"smiles": "CC(=O)O[C@H]1CCC2(C)C(=CCC3C2CCC2(C)/C(=N/OC(=O)c4ccc(N(CCCl)CCCl)cc4)CCC32)C1", "note": "(stereo partly drawn)", "growth": "79.9% (inactive)"},
      {"smiles": "O=C1CC2(CC3(Cl)C(Cl)=C(Cl)C2(Cl)C3(Cl)Cl)C(=O)O1", "note": "(stereo not drawn)", "growth": "105% (inactive)"},
      {"smiles": "O=C(O)c1cccc(CCl)c1", "growth": "105% (inactive)"},
      {"smiles": "O=S(=O)(F)c1cccc(Cl)c1C[P+](c1ccccc1)(c1ccccc1)c1ccccc1", "growth": "46.9% (inactive)"},
      {"smiles": "Cc1nnc([S-])s1.[Au+].c1ccc([PH+](c2ccccc2)c2ccccc2)cc1", "growth": "-68.6% (active)"},
      {"smiles": "ClCCN(CCCl)c1nc(Cl)c(C2CC(c3ccc(Cl)cc3)=NN2c2cc(Cl)cc(Cl)c2)s1", "note": "(stereo not drawn)", "growth": "112% (inactive)"},
      {"smiles": "CC(=O)/C=C/c1ccc2c(c1)OCO2", "growth": "96.6% (inactive)"},
      {"smiles": "CC1COC(=O)C1", "note": "(stereo not drawn)", "growth": "106% (inactive)"},
      {"smiles": "O=C1NC(=O)C(=Cc2cn(C(=O)c3ccccc3)c3ccccc23)C(=O)N1", "growth": "101% (inactive)"},
      {"smiles": "CCCOC(=O)N[C@H]1CCc2c(Br)c(OC)c(OC)c(OC)c2-c2ccc(SC)c(=O)cc21", "growth": "-14.2% (active)"},
      {"smiles": "O=C(Cc1ccccc1)NC(O)C(Cl)(Cl)Cl", "note": "(stereo not drawn)", "growth": "104% (inactive)"},
      {"smiles": "N#CC1(C#N)C(c2ccc(N(CCCl)CCCl)cc2)OC23CCCCC2C1(C#N)C(=N)O3", "note": "(stereo not drawn)", "growth": "56.5% (inactive)"},
      {"smiles": "C[C@]12CCc3nc(Nc4ccccc4F)sc3C1=CC[C@@H]1[C@@H]2CC[C@]2(C)C(=O)CC[C@@H]12", "growth": "23.7% (inactive)"},
      {"smiles": "CCCCOC(N)=O", "growth": "101% (inactive)"},
      {"smiles": "COc1cc(C=Nc2cccc(Br)c2)ccc1N(CCCl)CCCl", "growth": "-18.8% (active)"},
      {"smiles": "CN(C)CCCOc1ccc2c(c1)c(C(=O)C(=O)NCCO)cn2Cc1ccccc1", "growth": "117% (inactive)"},
      {"smiles": "Nc1c(F)cc(-c2nc3cc(F)ccc3[se]2)cc1Br", "growth": "-35.4% (active)"},
      {"smiles": "CC1(C)CN=C(NN=C(/C=C/c2ccc(C(F)(F)F)cc2)/C=C/c2ccc(C(F)(F)F)cc2)NC1", "growth": "-84% (active)"}
    ]}
  ]
}
